In PubChem BioAssay (NCATS):
Values joined by “and” are separate entries in the source; they are usually repeats but may differ in a detail not shown here. Equal values may be shown once. A number with no mark means an inactive call. Results filed as inconclusive are left out. Active and inactive are the calls of the source. Unless noted, calls follow the shape of the dose curve; as a rule, active = well fitted activation curve with a large enough effect; inconclusive = small, poorly fitted or top-dose-only effect; inactive = flat fitted curve, though single readings scatter.

System: not listed separately
Assay: qHTS assay for small molecule disruptors of the mitochondrial membrane potential - 1 hr assay (AID 651754; calls by dose curve; also: nearly all actives have a fitted effect of over 35% in size; also: potency is read from the fitted curve at half-maximal effect; as to ratio change, negative = depolarisation: % is scaled to controls: 0 for no effect and ±100 for the full control effect)
Settings: series mostly up to 92.2 µM; ratio change, negative = depolarisation: at the top concentration
Summary of the method: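 HepG2 cells, attached overnight at 37C, were exposed to compound or DMSO vehicle for 1 hr at 37C, 5% CO2, then stained with Mito-MPS dye for 30 min. Red aggregate versus green monomer fluorescence reports membrane potential.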

SMILES	ratio change, negative = depolarisation [%]	Potency
COc1cc(OC)c(OC)cc1C=O	-0.865	
CCOC(=O)CC(SP(=S)(OC)OC)C(=O)OCC (centres undefined)	-1.1	
C[C@]1(O)CC[C@H]2[C@@H]3CCC4=CC(=O)CC[C@]4(C)[C@@]3(F)[C@@H](O)C[C@@]21C	0.137	
CN1C[C@H](C(=O)N[C@]2(C)O[C@@]3(O)[C@@H]4CCCN4C(=O)[C@H](Cc4ccccc4)N3C2=O)C=C2c3cccc4[nH]cc(c34)C[C@H]21		11.9 µM (active)

System: not listed separately
Assay: qHTS assay for small molecule disruptors of the mitochondrial membrane potential - 5 hr assay (AID 651755; calls by dose curve; also: nearly all actives have a fitted effect of over 40% in size; also: potency is read from the fitted curve at half-maximal effect; as to ratio change, negative = disruption: % is scaled to controls: 0 for no effect and ±100 for the full control effect)
Settings: JC-1-type ratio dye; series mostly up to 92.2 µM; ratio change, negative = disruption: at the top concentration
Summary of the method: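 HepG2 cells (2,000/well), attached overnight, exposed to compound 5 hr at 37C, then Mito-MPS dye 30 min. Fluorescence read for monomers (490/535 nm) and aggregates (540/590 nm).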

SMILES	ratio change, negative = disruption [%]	Potency
COP(=S)(OC)Oc1ccc(SC)c(C)c1	-9.8	
COc1cc(OC)c(OC)cc1C=O	4.26	
CCOC(=O)CC(SP(=S)(OC)OC)C(=O)OCC (centres undefined)	-3.06	
C[C@]1(O)CC[C@H]2[C@@H]3CCC4=CC(=O)CC[C@]4(C)[C@@]3(F)[C@@H](O)C[C@@]21C	-11.6	
CN1C[C@H](C(=O)N[C@]2(C)O[C@@]3(O)[C@@H]4CCCN4C(=O)[C@H](Cc4ccccc4)N3C2=O)C=C2c3cccc4[nH]cc(c34)C[C@H]21		11.9 µM (active)

Target: Tumor necrosis factor (Homo sapiens) (UniProt P01375)
Sequence (P01375 whole entry, looked up): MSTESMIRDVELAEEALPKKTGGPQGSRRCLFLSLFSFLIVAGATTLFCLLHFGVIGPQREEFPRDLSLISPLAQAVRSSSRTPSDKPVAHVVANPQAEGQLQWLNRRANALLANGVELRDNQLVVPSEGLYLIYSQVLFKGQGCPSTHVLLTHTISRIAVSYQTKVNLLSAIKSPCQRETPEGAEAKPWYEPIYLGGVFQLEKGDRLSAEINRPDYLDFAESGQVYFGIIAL
Assay: qHTS assay to identify small molecules that stimulate Tumor Necrosis Factor-alpha (TNF-alpha) secretion (AID 651757; active = well fitted curve in the direction sought with a large enough effect in the signal ratio; the % refers to the signal ratio; also: 0% is about no effect)
Settings: Human cells, HTRF 665/615 ratio; series mostly up to 92.2 µM; activation (TNF-alpha secretion): at the top concentration
Summary of the method: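 THP-1 cells were exposed to compounds for 17 hrs at 37 C, after which secreted TNF-alpha was measured by homogeneous HTRF (TR-FRET) using cryptate- and XL665-labeled anti-TNF-alpha antibodies, read after 3 hr at room temperature.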

SMILES	activation (TNF-alpha secretion) [%]
Nc1ccccc1C(=O)O	0.843
Oc1ccc(Cl)cc1	-0.0265
CC(C)NC(C)C	0.142
C[C@]12CCC(=O)C=C1CC[C@@H]1[C@@H]2CC[C@@]2(C)[C@H]1CC[C@]2(C)O	0.591
COP(=S)(OC)Oc1ccc(SC)c(C)c1	1.07
COc1cc(OC)c(OC)cc1C=O	-0.0004
CCC(C)(C)c1ccc(O)cc1	-0.662
CCOC(=O)CC(SP(=S)(OC)OC)C(=O)OCC (centres undefined)	-0.142
C[C@]1(O)CC[C@H]2[C@@H]3CCC4=CC(=O)CC[C@]4(C)[C@@]3(F)[C@@H](O)C[C@@]21C	-0.129
Nc1ccccc1	0.203

System: not listed separately
Assay: qHTS assay to identify small molecules that stimulate interleukin-8 (IL-8) secretion (AID 651758; active = well fitted activation curve with a large enough effect in the signal ratio; the % refers to the signal ratio; also: 0% is about no effect)
Settings: HTRF ratio (665/615); series mostly up to 92.2 µM; activation: at the top concentration
Summary of the method: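 THP-1 cells (2000/well) exposed to compound 16 h at 37 C; secreted IL-8 then detected by HTRF with cryptate- and XL665-labelled anti-IL-8 antibody pair after 1-3 h at room temperature.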

SMILES	activation [%]
C[C@]12CCC(=O)C=C1CC[C@@H]1[C@@H]2CC[C@@]2(C)[C@H]1CC[C@]2(C)O	9.46
COP(=S)(OC)Oc1ccc(SC)c(C)c1	13.6
C[C@]1(O)CC[C@H]2[C@@H]3CCC4=CC(=O)CC[C@]4(C)[C@@]3(F)[C@@H](O)C[C@@]21C	23.4
Nc1ccccc1	-2.62

System: not listed separately
Assay: qHTS assay for environmental chemicals that activate the Aryl hydrocarbon Receptor (AhR) signaling pathway (AID 651777); also: % of control where 0% means no effect; nearly all actives have a fitted effect of over 15% in size
Settings: 1A2-DRE human hepatoma cells, luciferase, 24 h; active compounds read high
Summary of the method: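 Concentration–response screening used 1,200 1A2-DRE cells per well, 24 hr compound exposure (37 C, 5% CO2), and One-Glo luminescence as the AhR-driven CYP1A2 reporter signal.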

SMILES	activation
Nc1ccccc1C(=O)O	3.23%
Oc1ccc(Cl)cc1	0.502%
CC(C)NC(C)C	-1.71%
C[C@]12CCC(=O)C=C1CC[C@@H]1[C@@H]2CC[C@@]2(C)[C@H]1CC[C@]2(C)O	-0.473%
Nc1nc(N)nc(NC2CC2)n1	0.42%
CC1(C)C(C=C(Cl)Cl)C1C(=O)OC(C#N)c1cccc(Oc2ccccc2)c1 (centres undefined)	3.99%
O=C(O)CCCc1ccc(N(CCCl)CCCl)cc1	-0.459% and 0.835%
O=C1c2ccccc2C(=O)c2ccccc21	2.59%
COP(=S)(OC)Oc1cc(Cl)c(Cl)cc1Cl	2.9%
CCC(C)(C)c1ccc(O)cc1	0.262% and -0.822%
CCOC(=O)CC(SP(=S)(OC)OC)C(=O)OCC (centres undefined)	1.62% and 10.4% and -0.452%
C[C@]1(O)CC[C@H]2[C@@H]3CCC4=CC(=O)CC[C@]4(C)[C@@]3(F)[C@@H](O)C[C@@]21C	0.165%
CC(C)(C)c1ccc(O)cc1	0.343%
CN1C[C@H](C(=O)N[C@]2(C)O[C@@]3(O)[C@@H]4CCCN4C(=O)[C@H](Cc4ccccc4)N3C2=O)C=C2c3cccc4[nH]cc(c34)C[C@H]21	6.16% and 6.48%

Target: Peroxisome proliferator-activated receptor alpha (Homo sapiens) (UniProt Q07869)
Sequence (Q07869 whole entry, looked up): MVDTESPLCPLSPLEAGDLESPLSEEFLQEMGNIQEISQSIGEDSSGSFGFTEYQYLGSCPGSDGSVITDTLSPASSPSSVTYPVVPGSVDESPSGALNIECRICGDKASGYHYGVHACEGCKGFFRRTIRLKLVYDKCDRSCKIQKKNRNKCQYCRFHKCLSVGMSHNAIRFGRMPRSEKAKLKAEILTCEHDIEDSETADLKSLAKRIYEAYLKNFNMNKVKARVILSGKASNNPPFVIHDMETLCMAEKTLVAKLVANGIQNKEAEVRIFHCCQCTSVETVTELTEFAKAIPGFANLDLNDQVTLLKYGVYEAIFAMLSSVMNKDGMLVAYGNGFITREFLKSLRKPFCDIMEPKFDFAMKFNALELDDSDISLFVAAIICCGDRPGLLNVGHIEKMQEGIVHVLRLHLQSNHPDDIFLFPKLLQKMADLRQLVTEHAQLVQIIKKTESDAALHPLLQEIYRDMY
Assay: qHTS assay for small molecule agonists of the peroxisome proliferator-activated receptor alpha (PPARalpha) signaling pathway (AID 651778); also: % of control where 0% means no effect
Settings: PathHunter PPARalpha complementation, chemiluminescence, 6 h; active compounds read high
Summary of the method: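 Enzyme-fragment complementation assay in which ligand-bound PPARalpha translocates and forms an active enzyme that generates chemiluminescence. Cells were plated overnight, exposed to compound for 6 hr at 37 C, and then given detection reagent for 60 min at room temperature.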

SMILES	max response
Nc1ccccc1C(=O)O	0.553%
Oc1ccc(Cl)cc1	0.582%
CC(C)NC(C)C	0.708%
C[C@]12CCC(=O)C=C1CC[C@@H]1[C@@H]2CC[C@@]2(C)[C@H]1CC[C@]2(C)O	7.27%
COP(=S)(OC)Oc1ccc(SC)c(C)c1	6.43% and 7.61%
Nc1nc(N)nc(NC2CC2)n1	-0.264%
CC1(C)C(C=C(Cl)Cl)C1C(=O)OC(C#N)c1cccc(Oc2ccccc2)c1 (centres undefined)	-4.65%
O=C(O)CCCc1ccc(N(CCCl)CCCl)cc1	0.105% and -1.89%
O=C1c2ccccc2C(=O)c2ccccc21	0.92%
[N-]=[N+]=CC(=O)OC[C@H](N)C(=O)O	0.305%
COP(=S)(OC)Oc1cc(Cl)c(Cl)cc1Cl	-0.715%
COc1cc(OC)c(OC)cc1C=O	0.405%
CCC(C)(C)c1ccc(O)cc1	5.88% and -1.73%
CCOC(=O)CC(SP(=S)(OC)OC)C(=O)OCC (centres undefined)	-2.48% and 0.447% and -3.85%
C[C@]1(O)CC[C@H]2[C@@H]3CCC4=CC(=O)CC[C@]4(C)[C@@]3(F)[C@@H](O)C[C@@]21C	3%
Nc1ccccc1	7.46%
CN1C[C@H](C(=O)N[C@]2(C)O[C@@]3(O)[C@@H]4CCCN4C(=O)[C@H](Cc4ccccc4)N3C2=O)C=C2c3cccc4[nH]cc(c34)C[C@H]21	-3.76% and -6.49%
